Assay results: PubChem BioAssay AID2314 (National Center for Advancing Translational Sciences (NCATS), 2010)
The whole screen tested about 300,000 compounds, of which about 37,000 (12%) were called active. This is one part of a sample in which actives are shown more often than they occur. A number with no mark means an inactive call. Rule as the data show it: active = max response mostly above about 13% (no sharp cut-off); inactive = mostly below about 14%.

Assay: Cycloheximide Counterscreen for Small Molecule Inhibitors of Shiga Toxin; also: read at 38.3 µM for the half of the compounds with a filed dose; 0% is about no effect
Settings: cell reporter, cycloheximide protein synthesis inhibition counterscreen; stronger effect = higher value

Row | SMILES | max response
1 | COc1ccc(C(=O)NCc2nnc(SCCOc3ccccc3)n2C)cc1 | -1.69%
2 | COc1c(C)cc(C(=O)C2CCCN(S(=O)(=O)c3c(C)noc3C)C2)cc1C (stereo not drawn) | 5.32%
3 | CCCc1cc(=O)oc2c(C)c(OCC(=O)N3CCC(C(=O)O)CC3)ccc12 | -2.94%
4 | Nc1nc(-c2ccccc2)cc(-c2ccccc2)n1 | 21% (active)
5 | COc1ccc(-c2nnc3n2CCCCC3)cc1 | -0.714%
6 | CCC(C)(C)n1nnnc1CN1CCN(c2nc3ccc(C)cc3cc2C#N)CC1 | -1.82%
7 | C/[N+]([O-])=C\c1ccc([N+](=O)[O-])o1 | 8.46%
8 | COC(=O)c1ccc(COc2ccc(/C=C/C(=O)c3ccc(OC)c(CSCC(=O)O)c3)cc2OC)cc1 | 16.2% (active)
9 | COc1ccc(CCNc2ncnc3c2nnn3Cc2ccccc2)cc1 | -1.82%
10 | CCCC(C)NC(=O)C1CCN(C(=O)C2CC(=O)N(c3ccc(C)cc3)C2)CC1 (stereo not drawn) | -4.68%
11 | O=C(NCc1cccnc1)Nc1ccccc1F | 6.78%
12 | CCOCC(=O)NCc1ccc2c(c1)cc(C)n2C | 0.782%
13 | O=C(Nc1cc(=O)[nH]c2ncnn12)c1ccccc1Cl | -7.22%
14 | O=C(NC(=S)N1CCCCC1c1cccnc1)c1ccccc1 (stereo not drawn) | 11.6%
15 | O=C(N/C(=C\c1ccc(O)cc1)C(=O)N1CCCCC1)c1ccccc1 | -0.421%
16 | COC(=O)c1cc2c(N)c(C(=O)c3ccc(Cl)cc3)sc2nc1C(OC)OC | -3.14%
17 | O=C(NNC(=S)NC1CCCCC1)c1ccccc1Cl | 5.48%
18 | CCOC(=O)N1CCN(CCC(=O)Nc2ccccc2)CC1 | -2.64%
19 | COC(=O)c1ccc(CSc2nc3cc(Cl)ccc3o2)cc1 | -2.59%
20 | COc1ccc(-c2csc3ncnc(N4CCN(S(=O)(=O)c5ccccc5C#N)CC4)c23)cc1 | -2.23%
21 | Cc1ccc(/C(N)=N/OC(=O)COc2ccc(Cl)c(C)c2)cc1 | -3.46%
22 | NC(=O)c1ccc(NC(=O)COC(=O)C(Cc2ccccc2)NC(=O)c2ccccc2)cc1 (stereo not drawn) | -2.16%
23 | CCCN(CCC)c1nc2c(C)cccn2c(=O)c1/C=C1/SC(=S)N(Cc2ccco2)C1=O | 3.29%
24 | CC1CCN(C(=O)/C(=C\c2ccccc2F)NC(=O)c2ccccc2)CC1 | 8.12%
25 | CCOC(=O)C(=Cc1ccccc1OC)C(=O)OCC | 2.29%

Row | SMILES | max response
26 | Cc1ccc(/C=N/NC(=O)c2sccc2OCc2ccc(F)cc2)cc1 | 16.2% (active)
27 | Cc1c(C)c2c(OCC(=O)N[C@@H](C(=O)O)c3ccccc3)cc3c(c2oc1=O)CCC(C)(C)O3 | 0.453%
28 | CN(C)c1ccc(C(CC(=O)O)C(=O)O)cc1 (stereo not drawn) | 38.6% (active)
29 | CC(=O)Nc1ccn(Cc2c(F)cccc2Cl)n1 | 18.4% (active)
30 | CC1CC(NC(=O)/C(C#N)=C/c2ccc[nH]2)CC(C)(C)C1 (stereo not drawn) | 4.89%
31 | COc1ccc(CCNC(=O)CSc2nnc(CNC(=O)c3cccs3)o2)cc1OC | -3.82%
32 | O=C(NCc1ccccc1)C1=C[C@@H](c2ccc(C(F)(F)F)cc2)C[C@@H](OCc2ccc(CO)cc2)O1 | 6.43%
33 | COc1ccccc1-c1nnc(NC(=O)c2cccc(N3C(=O)CCC3=O)c2)o1 | -0.976%
34 | CCc1ccc(NC(=O)CN2CCC(C(=O)c3ccc(OC)cc3)CC2)cc1 | -4.07%
35 | COc1ccc(Cl)cc1NC(=O)CN(C)Cc1ccc(OC)c(OC)c1 | 10.8% (active)
36 | COc1ccc(C(=O)NC(C)c2nccs2)cc1OC1CCN(C(C)C)CC1 (stereo not drawn) | -0.856%
37 | CC(=O)NC1C(Oc2ccc(C)cc2)OC2COC(c3ccco3)OC2C1O (stereo not drawn) | -5.51%
38 | CC(=O)c1cccc(NC(=O)[C@@H](NC(N)=O)C(C)C)c1 | -2.8%
39 | COc1ccc(NC(=O)N2CCCC(C(=O)Nc3ccccc3OC)C2)cc1 (stereo not drawn) | -2.82%
40 | Cc1cccc(NC(=O)/C=C/c2ccc3c(c2)OCO3)n1 | 64.4% (active)
41 | O=C(O)CSc1c2c(nc3cc(C(=O)Nc4cccc(C(F)(F)F)c4)ccc13)CCCC2 | -2.41%
42 | CCCOc1ccc(Cn2ccnc2)cc1[N+](=O)[O-] | 6.93%
43 | CCc1nnc(NC(=O)CCN(c2ccc(C)cc2)S(=O)(=O)c2ccccc2)s1 | -1.73%
44 | COC(=O)N/N=C/c1cn(CCCOc2ccc(C)cc2)c2ccccc12 | 44.1% (active)
45 | CN(Cc1ccccc1)C(=O)c1cccc(C(=O)N(C)Cc2ccccc2)c1 | -3.47%
46 | Cc1ccc(O)c(-c2cc(C(=O)NCc3ccccc3)[nH]n2)c1 | 11.1%
47 | S=c1[nH]cc(-c2ccc(Cl)cc2)n1-c1ccccc1 | 9.09%
48 | CC(Oc1ccccc1[N+](=O)[O-])C(=O)N/N=C/c1ccoc1 (stereo not drawn) | -2.14%
49 | O=C(COc1ccc2c3c(c(=O)oc2c1)CCCC3)NCC(O)c1ccccc1 (stereo not drawn) | -1.36%
50 | N#Cc1ccccc1NC(=O)c1cccc(COc2ccc(Cl)cc2Cl)c1 | 116% (active)

Row | SMILES | max response
51 | CCO[C@H]1OC(C(=O)N2CCN(Cc3ccccc3)CC2)=C[C@@H](c2cn(C(C)=O)c3ccccc23)[C@@H]1CCCO | -1.61%
52 | O=C(c1cccnc1)N1CCN(S(=O)(=O)c2cccs2)CC1 | -2.02%
53 | Cc1c2cnn(CC(=O)NCCCN3CC(C)CC(C)C3)c(=O)c2c(C)n1Cc1ccc(Cl)cc1 (stereo not drawn) | -5.34%
54 | CCOc1ccccc1NC(=O)C1CCCN(S(=O)(=O)c2ccccc2)C1 (stereo not drawn) | -1.93%
55 | O=C(O)/C=C\C(=O)Nc1ccc(OCc2ccccc2)cc1 | 21.5%
56 | COCCn1c(SCC(=O)Nc2nc(C)cs2)nnc1C(C)C | -4.2%
57 | C/C(=N\NC(=O)c1ccc(NS(=O)(=O)c2cccs2)cc1)c1ccc2ccccc2c1 | 7.4%
58 | Cc1cccc(N(C)C(=O)c2cc(S(=O)(=O)N3CCCCC3)c[nH]2)c1 | -1.63%
59 | CCOC(=O)C1(CCOc2ccccc2)CCN(Cc2cc(OC)c(O)cc2Cl)CC1 | -2.51%
60 | CC(=O)N1CCc2cc(S(=O)(=O)NC3CCCCC3)ccc21 | -2.05%
61 | Cc1ccc(N2CC(C(=O)NCCS(=O)(=O)N3CCN(c4ccccc4)CC3)CC2=O)cc1 (stereo not drawn) | 1.37%
62 | O=c1c2ccccc2ncn1/N=C/c1ccccc1 | 40.3% (active)
63 | Cc1cccc(CC(=O)N2CCN=C2SCc2ccc([N+](=O)[O-])cc2)c1 | -3.02%
64 | Cc1cccc(N(Cc2ccccc2)C(=O)c2ccccc2F)c1 | 13.7%
65 | COc1ccc(C(C(=O)NC(C)(C)C)N(Cc2ccc(F)cc2)C(=O)CCC(=O)Nc2cc(C)on2)cc1 (stereo not drawn) | -0.261%
66 | COc1ccc(C(=O)N2CCCN(C)CC2)c(OC)c1 | -2.16%
67 | N/C(=N\OC(=O)Cc1ccccc1[N+](=O)[O-])c1ccc(Br)cc1 | 11.4%
68 | S=C(NNC(=S)NC1CC2CCC1C2)NC1CC2C=CC1C2 (stereo not drawn) | 4.61%
69 | O=C(O)C1CCCCC1C(=O)N1CCN(S(=O)(=O)c2ccc(F)cc2)CC1 (stereo not drawn) | -2.39%
70 | COc1cc(CNc2ncn[nH]2)ccc1OCc1ccccc1C | 36.9% (active)
71 | COc1cccc2[nH]c(C(=O)NCCc3ccccc3)cc12 | 42.7% (active)
72 | C=CCn1cc(C(=O)NCc2ccc(Cl)cc2)c(=O)c2cc(S(=O)(=O)N(CC)CC)ccc21 | -6.07%
73 | CCCn1nnc2sc3c(c2c1=O)CCC(C)C3 (stereo not drawn) | 35.5% (active)
74 | O=C(NCCc1nnc2ccc(SCC(=O)N3CCOCC3)nn12)c1ccccc1 | -4.07%
75 | O=C(OCC(=O)N1CCCC1)c1ccco1 | 10.1%

Row | SMILES | max response
76 | Cc1onc(NC(=O)c2ccc([N+](=O)[O-])o2)c1Br | 60.9% (active)
77 | O=C(Cc1ccc([N+](=O)[O-])cc1)Nc1ccc(C(=O)N2CCOCC2)cc1 | -1.78%
78 | COc1ccccc1C(=O)NC(CCSC)C(=O)NNC(=O)c1csc(N2CCOCC2)n1 (stereo not drawn) | -1.29%
79 | O=C(COC(=O)c1ccc(O)cc1)Nc1nccs1 | 9.78% (active)
80 | O=C(Oc1cccc(NC2=NS(=O)(=O)c3ccccc32)c1)c1ccncc1 | -1.79%
81 | CS(=O)(=O)c1ccccc1C(=O)Nc1ccc2sccc2c1 | 1.56%
82 | Cc1ccc(-n2ncc3c2CC(C)(C)CC3NC(=O)Cc2c(C)noc2C)cc1 (stereo not drawn) | 1.83%
83 | COc1ccccc1CSc1nc2ccccc2[nH]1 | 41% (active)
84 | CCOC(=O)C1CCN(c2ncnc3c2c(-c2ccccc2)cn3-c2ccc(C)cc2)CC1 | 1.88%
85 | O=C(/C=C/c1ccccc1)c1ccoc1 | 40.4% (active)
86 | Clc1ccc(C2=CSC3=Nc4cccc5cccc(c45)N23)cc1 | 11.3% (active)
87 | O=C(C1CCN(S(=O)(=O)c2ccc(Br)s2)CC1)N1CCN(c2ccccc2)CC1 | -2.23%
88 | Cc1nc(NC(=O)c2cccc(Cl)c2)sc1-c1csc(Nc2cccc(Cl)c2)n1 | -1.16%
89 | O=C(NC(=S)Nc1ccccc1C(=O)O)c1ccc(-c2ccc(Br)cc2)o1 | 45.5% (active)
90 | CCS(=O)(=O)N1CCC(N2CCN(c3ccccc3)CC2)CC1 | -2.51%
91 | Cc1cnc(C(=O)N2CCCC(N3CCN(c4ccccc4F)CC3)C2)cn1 (stereo not drawn) | 7.17%
92 | NC(=O)Nc1ccccc1C(=O)NCCc1ccccc1 | 63.4% (active)
93 | CCNc1nc(-c2cc3ccccc3o2)cs1 | 58% (active)
94 | CCCOc1ccc(C2NC(=O)NC(c3ccccc3)=C2C(C)=O)cc1OCC (stereo not drawn) | -7.3%
95 | CCN(CC(=O)NC(=O)NCc1ccccc1)Cc1nc2ccccc2c(=O)[nH]1 | -2.64%
96 | O=C(N/N=C/c1ccoc1)c1ccc(Cl)cc1Cl | 28.2% (active)
97 | Cc1ccc(C(=O)N/N=C\c2cc(Br)c(Br)o2)cn1 | 3.37%
98 | COCCC(=O)N1CCC(Oc2ccc(C(=O)NCc3ccon3)cc2)CC1 | 2.55%
